In ChEMBL document CHEMBL1961873, “Compounds: GSK PKIS; Assays: Nanosyn kinase panel” (2012):

Experiments:
[1] = target: Serine/threonine-protein kinase MARK2 (Homo sapiens) (UniProt Q7KZI7); details: at 1 µM
[2] = target: PAS domain-containing serine/threonine-protein kinase (Homo sapiens) (UniProt Q96RG2); details: at 0.1 µM
[3] = target: PAS domain-containing serine/threonine-protein kinase (Homo sapiens) (UniProt Q96RG2); details: at 1 µM
[4] = target: Phosphorylase b kinase gamma catalytic chain, skeletal muscle/heart isoform (Homo sapiens) (UniProt Q16816); details: at 0.1 µM
[5] = target: Phosphorylase b kinase gamma catalytic chain, skeletal muscle/heart isoform (Homo sapiens) (UniProt Q16816); details: at 1 µM
[6] = target: T1, Phosphorylase b kinase gamma catalytic chain, liver/testis isoform (Homo sapiens) (UniProt P15735); details: at 0.1 µM
T1 sequence (whole entry): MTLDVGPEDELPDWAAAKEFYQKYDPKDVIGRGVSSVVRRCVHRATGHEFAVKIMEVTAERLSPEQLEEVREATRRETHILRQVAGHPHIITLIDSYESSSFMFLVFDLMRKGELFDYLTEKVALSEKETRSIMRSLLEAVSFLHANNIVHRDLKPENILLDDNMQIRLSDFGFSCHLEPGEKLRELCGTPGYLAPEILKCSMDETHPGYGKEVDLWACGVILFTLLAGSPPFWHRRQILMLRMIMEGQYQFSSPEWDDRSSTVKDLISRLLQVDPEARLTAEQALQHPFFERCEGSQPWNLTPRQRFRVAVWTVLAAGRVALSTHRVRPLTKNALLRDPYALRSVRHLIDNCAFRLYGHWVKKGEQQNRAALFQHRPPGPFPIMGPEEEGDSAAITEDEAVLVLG

[7] = target: T1, Phosphorylase b kinase gamma catalytic chain, liver/testis isoform (Homo sapiens); details: at 1 µM
[8] = target: Serine/threonine-protein kinase pim-1 (Homo sapiens) (UniProt P11309); details: at 0.1 µM
[9] = target: Serine/threonine-protein kinase pim-1 (Homo sapiens) (UniProt P11309); details: at 1 µM
[10] = target: Serine/threonine-protein kinase pim-2 (Homo sapiens) (UniProt Q9P1W9); details: at 0.1 µM
[11] = target: Serine/threonine-protein kinase pim-2 (Homo sapiens) (UniProt Q9P1W9); details: at 1 µM
[12] = target: Serine/threonine-protein kinase pim-3 (Homo sapiens) (UniProt Q86V86); details: at 0.1 µM
[13] = target: Serine/threonine-protein kinase pim-3 (Homo sapiens) (UniProt Q86V86); details: at 1 µM
[14] = target: T2, MAP kinase-activated protein kinase 5 (Homo sapiens) (UniProt Q8IW41); details: at 0.1 µM
T2 sequence (whole entry): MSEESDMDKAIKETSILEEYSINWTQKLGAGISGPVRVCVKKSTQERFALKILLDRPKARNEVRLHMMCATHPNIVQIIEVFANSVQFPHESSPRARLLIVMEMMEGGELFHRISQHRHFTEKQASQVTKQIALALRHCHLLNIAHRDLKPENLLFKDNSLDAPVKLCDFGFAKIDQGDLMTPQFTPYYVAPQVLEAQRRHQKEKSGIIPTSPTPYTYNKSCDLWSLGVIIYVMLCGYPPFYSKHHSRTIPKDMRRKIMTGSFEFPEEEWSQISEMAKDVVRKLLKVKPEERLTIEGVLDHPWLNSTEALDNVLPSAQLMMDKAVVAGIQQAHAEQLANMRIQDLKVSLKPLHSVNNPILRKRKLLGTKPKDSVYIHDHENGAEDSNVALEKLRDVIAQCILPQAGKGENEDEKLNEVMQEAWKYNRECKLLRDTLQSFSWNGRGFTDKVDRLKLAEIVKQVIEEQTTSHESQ

[15] = target: T2, MAP kinase-activated protein kinase 5 (Homo sapiens); details: at 1 µM
[16] = target: Serine/threonine-protein kinase SIK1 (Homo sapiens) (UniProt P57059); details: at 0.1 µM
[17] = target: Serine/threonine-protein kinase SIK1 (Homo sapiens) (UniProt P57059); details: at 1 µM
[18] = target: Serine/threonine-protein kinase SIK2 (Homo sapiens) (UniProt Q9H0K1); details: at 0.1 µM
[19] = target: Serine/threonine-protein kinase SIK2 (Homo sapiens) (UniProt Q9H0K1); details: at 1 µM
[20] = target: T3, Serine/threonine-protein kinase TBK1 (Homo sapiens) (UniProt Q9UHD2); details: at 0.1 µM;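 note: values are the mean TBK1 inhibition, taken from the GSK PKIS screening data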
T3 sequence (whole entry): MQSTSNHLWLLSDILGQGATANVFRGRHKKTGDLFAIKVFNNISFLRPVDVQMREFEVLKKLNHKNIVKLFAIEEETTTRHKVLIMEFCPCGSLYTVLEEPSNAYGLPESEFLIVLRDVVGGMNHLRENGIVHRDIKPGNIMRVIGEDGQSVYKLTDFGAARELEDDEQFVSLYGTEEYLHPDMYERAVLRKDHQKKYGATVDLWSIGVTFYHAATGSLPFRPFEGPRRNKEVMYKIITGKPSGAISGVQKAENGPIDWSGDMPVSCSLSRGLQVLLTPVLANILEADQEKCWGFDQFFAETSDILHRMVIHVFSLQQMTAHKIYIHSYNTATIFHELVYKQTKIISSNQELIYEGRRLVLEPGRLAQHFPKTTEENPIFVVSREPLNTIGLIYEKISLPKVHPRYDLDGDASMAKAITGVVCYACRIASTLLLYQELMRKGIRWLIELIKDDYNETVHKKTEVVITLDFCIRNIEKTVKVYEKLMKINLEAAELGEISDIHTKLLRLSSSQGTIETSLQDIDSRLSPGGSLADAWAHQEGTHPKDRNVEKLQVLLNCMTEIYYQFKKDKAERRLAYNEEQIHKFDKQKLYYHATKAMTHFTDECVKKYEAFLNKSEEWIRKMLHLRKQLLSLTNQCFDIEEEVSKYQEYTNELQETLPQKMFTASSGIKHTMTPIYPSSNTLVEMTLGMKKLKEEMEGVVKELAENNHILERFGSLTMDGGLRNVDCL

Chain of PAS domain-containing serine/threonine-protein kinase (Homo sapiens) (Q96RG2 whole entry, the tested form may be a part, canonical isoform): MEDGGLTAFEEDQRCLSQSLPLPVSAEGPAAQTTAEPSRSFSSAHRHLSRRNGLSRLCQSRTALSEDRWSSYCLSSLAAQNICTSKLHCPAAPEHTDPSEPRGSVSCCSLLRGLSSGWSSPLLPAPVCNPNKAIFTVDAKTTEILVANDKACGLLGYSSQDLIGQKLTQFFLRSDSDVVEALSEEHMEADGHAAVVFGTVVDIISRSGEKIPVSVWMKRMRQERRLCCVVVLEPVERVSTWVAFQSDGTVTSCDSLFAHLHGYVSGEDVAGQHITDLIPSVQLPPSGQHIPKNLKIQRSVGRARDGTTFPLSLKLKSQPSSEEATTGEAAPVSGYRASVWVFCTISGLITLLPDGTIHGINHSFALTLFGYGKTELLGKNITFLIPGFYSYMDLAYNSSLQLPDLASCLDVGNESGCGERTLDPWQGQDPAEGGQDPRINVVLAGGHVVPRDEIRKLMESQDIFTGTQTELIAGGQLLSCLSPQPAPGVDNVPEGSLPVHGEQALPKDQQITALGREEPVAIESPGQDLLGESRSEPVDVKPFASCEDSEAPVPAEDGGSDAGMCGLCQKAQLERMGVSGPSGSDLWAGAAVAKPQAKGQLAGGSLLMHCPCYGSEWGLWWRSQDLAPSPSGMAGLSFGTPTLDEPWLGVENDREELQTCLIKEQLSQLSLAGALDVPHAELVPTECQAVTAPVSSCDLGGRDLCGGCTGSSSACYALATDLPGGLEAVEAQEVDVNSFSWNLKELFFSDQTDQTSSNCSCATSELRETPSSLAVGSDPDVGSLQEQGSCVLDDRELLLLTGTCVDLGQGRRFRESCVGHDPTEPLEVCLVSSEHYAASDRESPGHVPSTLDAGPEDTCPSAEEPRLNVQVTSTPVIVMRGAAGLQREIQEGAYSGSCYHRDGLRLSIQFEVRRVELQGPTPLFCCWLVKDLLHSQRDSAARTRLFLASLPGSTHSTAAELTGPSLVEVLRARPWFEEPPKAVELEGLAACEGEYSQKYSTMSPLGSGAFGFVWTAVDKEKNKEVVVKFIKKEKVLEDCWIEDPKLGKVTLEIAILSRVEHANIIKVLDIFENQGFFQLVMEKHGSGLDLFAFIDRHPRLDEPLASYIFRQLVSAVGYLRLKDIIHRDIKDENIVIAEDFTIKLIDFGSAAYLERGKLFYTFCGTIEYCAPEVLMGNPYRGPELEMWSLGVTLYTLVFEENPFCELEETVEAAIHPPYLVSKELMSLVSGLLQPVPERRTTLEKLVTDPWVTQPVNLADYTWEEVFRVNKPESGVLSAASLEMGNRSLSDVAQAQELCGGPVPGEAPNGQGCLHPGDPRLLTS
Chain of Serine/threonine-protein kinase MARK2 (Homo sapiens) (Q7KZI7 whole entry, the tested form may be a part): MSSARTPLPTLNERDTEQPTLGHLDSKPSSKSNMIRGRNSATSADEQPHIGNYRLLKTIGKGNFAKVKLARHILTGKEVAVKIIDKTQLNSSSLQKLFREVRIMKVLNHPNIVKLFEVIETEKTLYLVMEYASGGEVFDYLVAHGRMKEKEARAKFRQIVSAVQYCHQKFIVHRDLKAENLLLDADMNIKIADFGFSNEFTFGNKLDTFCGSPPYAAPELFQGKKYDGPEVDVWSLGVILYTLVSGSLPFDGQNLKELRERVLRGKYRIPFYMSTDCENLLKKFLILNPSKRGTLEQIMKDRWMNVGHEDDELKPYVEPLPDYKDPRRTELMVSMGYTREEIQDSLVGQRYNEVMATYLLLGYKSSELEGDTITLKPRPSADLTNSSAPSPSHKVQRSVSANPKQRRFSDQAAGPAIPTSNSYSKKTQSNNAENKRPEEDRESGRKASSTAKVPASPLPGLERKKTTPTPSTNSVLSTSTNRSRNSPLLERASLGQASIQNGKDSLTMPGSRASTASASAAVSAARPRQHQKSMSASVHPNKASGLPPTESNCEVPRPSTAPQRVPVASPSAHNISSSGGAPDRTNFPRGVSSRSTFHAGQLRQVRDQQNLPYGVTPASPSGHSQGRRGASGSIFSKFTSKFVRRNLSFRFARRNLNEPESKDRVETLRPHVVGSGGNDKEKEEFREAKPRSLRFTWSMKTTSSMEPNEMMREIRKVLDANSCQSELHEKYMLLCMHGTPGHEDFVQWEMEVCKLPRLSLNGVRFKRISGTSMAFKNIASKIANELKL
Chain of Phosphorylase b kinase gamma catalytic chain, skeletal muscle/heart isoform (Homo sapiens) (Q16816 whole entry, looked up, canonical isoform): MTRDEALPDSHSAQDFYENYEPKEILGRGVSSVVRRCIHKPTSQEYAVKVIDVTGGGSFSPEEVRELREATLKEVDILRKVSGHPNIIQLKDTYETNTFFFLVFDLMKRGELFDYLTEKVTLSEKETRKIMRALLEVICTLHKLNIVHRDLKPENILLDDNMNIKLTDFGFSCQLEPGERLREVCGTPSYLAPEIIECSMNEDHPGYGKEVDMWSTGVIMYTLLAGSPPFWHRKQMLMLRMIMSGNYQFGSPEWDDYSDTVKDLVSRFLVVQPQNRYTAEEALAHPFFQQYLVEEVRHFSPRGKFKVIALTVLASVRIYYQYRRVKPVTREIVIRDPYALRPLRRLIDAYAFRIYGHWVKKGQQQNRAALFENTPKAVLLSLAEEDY
Chain of Serine/threonine-protein kinase pim-1 (Homo sapiens) (P11309 whole entry, looked up): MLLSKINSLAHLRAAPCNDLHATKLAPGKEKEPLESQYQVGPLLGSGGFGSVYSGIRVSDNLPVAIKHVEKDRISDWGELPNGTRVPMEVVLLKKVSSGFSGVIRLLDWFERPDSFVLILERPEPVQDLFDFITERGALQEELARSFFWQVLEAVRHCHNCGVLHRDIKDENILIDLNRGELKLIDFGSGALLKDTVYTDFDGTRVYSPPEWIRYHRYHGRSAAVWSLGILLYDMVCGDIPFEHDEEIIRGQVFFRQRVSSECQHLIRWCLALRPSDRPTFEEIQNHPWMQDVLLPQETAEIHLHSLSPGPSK
Chain of Serine/threonine-protein kinase SIK1 (Homo sapiens) (P57059 whole entry): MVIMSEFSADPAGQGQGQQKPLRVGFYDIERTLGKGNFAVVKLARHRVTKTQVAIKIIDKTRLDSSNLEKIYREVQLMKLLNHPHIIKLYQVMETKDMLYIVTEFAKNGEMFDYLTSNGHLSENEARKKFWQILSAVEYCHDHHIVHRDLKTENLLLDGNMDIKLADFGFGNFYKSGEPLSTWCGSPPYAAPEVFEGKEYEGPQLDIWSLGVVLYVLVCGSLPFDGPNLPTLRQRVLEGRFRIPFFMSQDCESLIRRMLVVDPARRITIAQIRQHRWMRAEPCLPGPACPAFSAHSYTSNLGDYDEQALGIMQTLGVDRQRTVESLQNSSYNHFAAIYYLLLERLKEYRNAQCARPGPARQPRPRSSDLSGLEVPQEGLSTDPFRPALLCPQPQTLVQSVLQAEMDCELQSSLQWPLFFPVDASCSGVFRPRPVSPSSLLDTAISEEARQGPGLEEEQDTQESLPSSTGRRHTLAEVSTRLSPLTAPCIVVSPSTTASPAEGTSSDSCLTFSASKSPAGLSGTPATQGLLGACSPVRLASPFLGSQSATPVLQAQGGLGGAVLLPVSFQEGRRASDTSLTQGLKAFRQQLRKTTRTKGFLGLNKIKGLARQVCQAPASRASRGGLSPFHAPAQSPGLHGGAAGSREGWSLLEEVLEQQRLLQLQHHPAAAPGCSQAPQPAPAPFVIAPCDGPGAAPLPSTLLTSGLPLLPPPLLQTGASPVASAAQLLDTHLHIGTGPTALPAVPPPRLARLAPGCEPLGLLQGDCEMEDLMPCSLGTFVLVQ
Chain of Serine/threonine-protein kinase SIK2 (Homo sapiens) (Q9H0K1 whole entry, looked up): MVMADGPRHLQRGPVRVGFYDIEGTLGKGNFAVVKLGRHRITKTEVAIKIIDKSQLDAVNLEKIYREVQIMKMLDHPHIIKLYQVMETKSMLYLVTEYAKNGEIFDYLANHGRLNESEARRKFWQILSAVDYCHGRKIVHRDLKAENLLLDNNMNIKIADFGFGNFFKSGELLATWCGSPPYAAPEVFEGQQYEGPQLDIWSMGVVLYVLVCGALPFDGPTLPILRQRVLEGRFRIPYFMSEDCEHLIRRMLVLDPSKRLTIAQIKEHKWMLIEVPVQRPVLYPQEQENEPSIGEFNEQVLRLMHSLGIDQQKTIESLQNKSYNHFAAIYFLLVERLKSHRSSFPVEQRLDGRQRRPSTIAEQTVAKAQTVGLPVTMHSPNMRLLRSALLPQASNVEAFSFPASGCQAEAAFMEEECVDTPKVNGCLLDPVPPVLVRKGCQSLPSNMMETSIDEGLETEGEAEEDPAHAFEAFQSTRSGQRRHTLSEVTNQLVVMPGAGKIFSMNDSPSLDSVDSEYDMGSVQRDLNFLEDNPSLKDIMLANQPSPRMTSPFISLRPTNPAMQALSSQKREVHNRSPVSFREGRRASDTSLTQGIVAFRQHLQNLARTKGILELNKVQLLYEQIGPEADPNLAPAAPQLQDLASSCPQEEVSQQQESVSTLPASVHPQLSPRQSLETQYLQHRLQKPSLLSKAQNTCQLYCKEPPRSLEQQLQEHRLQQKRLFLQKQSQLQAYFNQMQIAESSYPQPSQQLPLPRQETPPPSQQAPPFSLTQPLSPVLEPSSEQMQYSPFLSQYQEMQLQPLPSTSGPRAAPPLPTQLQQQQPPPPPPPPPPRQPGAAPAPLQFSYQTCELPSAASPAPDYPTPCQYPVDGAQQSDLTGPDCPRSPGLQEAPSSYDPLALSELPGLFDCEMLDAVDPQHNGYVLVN

Structure (SMILES)	inhibition [1] [%]	inhibition [2] [%]	inhibition [3] [%]	inhibition [4] [%]	inhibition [5] [%]	inhibition [6] [%]	inhibition [7] [%]	inhibition [8] [%]	inhibition [9] [%]	inhibition [10] [%]	inhibition [11] [%]	inhibition [12] [%]	inhibition [13] [%]	inhibition [14] [%]	inhibition [15] [%]	inhibition [16] [%]	inhibition [17] [%]	inhibition [18] [%]	inhibition [19] [%]	inhibition [20] [%]
COc1cc2ncn(-c3cc(OCCc4ccccc4)c(C(N)=O)s3)c2cc1OC	2.11	0.16	-0.56	3.81	2.4	1.37	0.33	-0.26	-0.29	-0.04	0.47	-1.48	-2.48	0.21	-0.58	3.59	9.48	1.23	3.75	0.96
COc1cc2ncn(-c3cc(OCc4cccs4)c(C(N)=O)s3)c2cc1OC	2.32	2.13	6.7	3.47	6.14	3.82	10.1	0.81	2.01	-2.64	-1.58	3.33	8.26	2.5	5.17	4.36	23.7	6.37	24.9	3.06
Cc1ccc(C(=O)NC(C)C)cc1-c1ccc(C(=O)NCC2CC2)cc1	2.12	0.53	0.4	-0.31	1.18	-5.49	-6.57	0.13	0.56	0.1	1.24	1.28	2.53	-1.12	-1.11	-0.49	-1.49	0.37	-9.28	-1.37
NC(=O)c1cc(-c2ccc(F)cc2)cc(-c2ccncc2)c1N	-0.63	-1.01	-1.24	5.8	5.92	4.55	5.76	0.02	1.09	-0.12	-1.22	-0.69	-5.17	1.11	2.54	4.79	9.72	7.37	8.31	3.66
CN(c1ccc(NC(=O)Nc2c(Cl)cccc2Cl)cc1)c1ccnc(Nc2cccc(CS(C)(=O)=O)c2)n1	2.99	0.68	2.77	2.51	8.06	2.8	6.5	-0.26	0.34	0.03	0.1	1.1	3.85	1.58	1.46	5.71	13.3	9.6	10.2	3.74
O=C(NCC1CC1)c1ccc(-c2cccc(C(=O)NC3CC3)c2)cc1	1.08	0.62	-1.02	1.06	-2.22	2.3	-1.04	0.15	0.34	0.75	0.96	-0.84	-3.1	0.6	-0.88	0.25	4.41	-1.64	-0.16	2.28
COc1cc(Nc2ncc3c(C)nc(-c4cccc(Oc5ccccc5)c4)n3n2)cc(OC)c1OC	5.64	0.54	-0.72	-0.01	5.67	2.66	-0.4	0.91	1.16	0.23	1.14	0.34	-0.16	-0.04	-1.56	3.67	10.1	1.91	0.43	4.47
CN1CCN(CCCNc2nc3ccc(Oc4ccc(NC(=O)Nc5cc(C(F)(F)F)ccc5F)cc4)cc3[nH]2)CC1	2.75	1.07	-1.18	-0.01	0.68	2.23	-0.8	0.7	0.87	-1.87	-1.74	1.11	-0.28	-0.1	-1.41	0.75	3.99	-2.3	0.76	1.88
CCS(=O)(=O)c1ccc(OC)c(Nc2ncc(-c3cccc(-c4ccccc4F)c3)o2)c1	0.68	-0.22	-0.96	1.99	9.38	0.01	-0.67	-0.29	5.63	0.1	0.73	3.42	0.84	0.06	-0.29	0.43	2.58	-1.84	6.03	0.72
N#Cc1ccc(Oc2nccc(-c3c(-c4ccc(F)cc4)ncn3C3CCNCC3)n2)cc1	-1.45	-0.29	-0.33	5.34	6.84	4.1	4.74	1.27	2.26	-0.01	0.58	0.29	0.8	1.34	1.48	5.1	7.69	2.82	9.93	1.69
COc1ccc2cc(-c3c(-c4ccncc4)nc(-c4ccc([S+](C)[O-])cc4C)n3C)ccc2c1 (stereo not given)	-1.74	-0.31	-0.06	-0.07	0.13	-1.33	-1.4	0.66	0.72	-0.27	0.03	0.41	0.9	-0.74	-0.31	-2.25	3.56	-6.12	-0.83	0.16
O=C(Nc1n[nH]c2cc(-c3ccccc3)ccc12)C1CC1	3.6	0.21	-1.15	8.27	7.18	5.27	4.5	1.3	0.46	0.26	0.64	-2.16	-2.34	1.27	0.86	5.14	9.28	5.24	12.8	1.84
CCS(=O)(=O)c1ccc(OC)c(Nc2ncc(-c3ccccc3Cl)o2)c1	-0.17	1.42	0.93	1.33	1.36	1.67	0.7	-0.02	1.67	-0.56	0.67	-0.12	2.15	0.46	-0.58	2.08	0.14	1.64	3.21	1.3
